From PubChem BioAssay (NCI) come the findings set out here.

The panel holds about 79,000 compounds, 15% with a hit somewhere; the sample as a whole holds those more often. A number with no mark means an inactive call. Activity calls are given as the source filed them. Rule as the data show it: active = growth inhibition above about 70%; inactive = the rest.

The experiment is described as follows: NCI Yeast Anticancer Drug Screen. Data for the wt1 strain (AID 149).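 Also: 0% = growth of vehicle-treated wt1 cultures.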 To be noted: S. cerevisiae wt1 strain (SPY 50644) growth inhibition, stronger effect = higher value. The protocol:
Growth inhibition of yeast strains with defined genetic alterations is measured as a screen for potential anti-cancer activity. Selected strains with alterations in DNA damage repair or cell cycle control were exposed to compounds and growth inhibition was measured relative to vehicle treated controls. The strain used in this assay is wt1

Regarding `Cc1c2cc[n+](CCO)cc2c(C)c2c1[nH]c1ccc(O)cc12`, the growth inhibition is 8% (at 1.2 µM); 12% (at 3.7 µM); 1% (at 11.0 µM); 11% (at 33.0 µM); 13% (at 100.0 µM).

Regarding `CCCCCCCC/C=C\CCCCCCCCN`, the growth inhibition by setting is: (at 1.2 µM) 13%; (at 3.7 µM) 17%; (at 11.0 µM) 9%; (at 33.0 µM) 98% (active); (at 100.0 µM) 98% (active).

`O=C1Nc2ccc(Br)cc2C1=Nc1ccc(Cl)cc1`: the growth inhibition (at 1.2 µM) was -8%; the growth inhibition (at 3.7 µM) was -15%; the growth inhibition (at 11.0 µM) was 14%; the growth inhibition (at 33.0 µM) was 42%; the growth inhibition (at 100.0 µM) was 71% (active).

With `O=C(c1ccccc1)[C@H]1Nc2ccc(Cl)cc2[C@H]2OCCC[C@@H]12`, the growth inhibition runs as follows: (at 1.2 µM) -7%; (at 3.7 µM) -6%; (at 11.0 µM) -2%; (at 33.0 µM) 24%; (at 100.0 µM) 88% (active).

Consider `O=C1Nc2ccc(Br)cc2C1=Nc1cccnc1`, for which the growth inhibition (at 1.2 µM) was -25%; the growth inhibition (at 3.7 µM) is -20%; the growth inhibition (at 11.0 µM) was -17%; the growth inhibition (at 33.0 µM) was -8%; the growth inhibition (at 100.0 µM) is -24%.

On to `O=[N+]([O-])c1ccc(S(=O)(=O)Cc2ccccc2)c([N+](=O)[O-])c1`, for which the growth inhibition was 6% (at 1.2 µM); 9% (at 3.7 µM); 24% (at 11.0 µM); 88% (active) (at 33.0 µM); 99% (active) (at 100.0 µM).

With `Clc1ccc(/C(=C\c2ccccc2)Cn2ccnc2)cc1`, the growth inhibition reads like this: (at 1.2 µM) 9%; (at 3.7 µM) 12%; (at 11.0 µM) 28%; (at 33.0 µM) 20%; (at 100.0 µM) 39%.

With `O=C1Oc2ccccc2C(=O)/C1=C/N1C(=O)N/C(=C\c2ccccc2Br)C1=O`, the growth inhibition was 4% (at 1.2 µM); 7% (at 3.7 µM); 8% (at 11.0 µM); 18% (at 33.0 µM); 55% (at 100.0 µM).
